Assay outcomes from PubChem BioAssay.
A selection: hits, their analogues and other compounds. The true share with any hit is near 0.42%.
GLS inhibitor = blocks human kidney-isoform glutaminase activity; O94925; GLS enzymatic activity, qHTS titration; Potency, µM (top dose mostly 45.5 µM), without a hit: at the top dose activity change, negative = inhibition, usual class: inhibitors; 410,000 tested, 0.21% active; further: on the % scale 0 is the no-effect control and ±100 the full control effect
Target sequence (O94925 whole entry, looked up, canonical isoform): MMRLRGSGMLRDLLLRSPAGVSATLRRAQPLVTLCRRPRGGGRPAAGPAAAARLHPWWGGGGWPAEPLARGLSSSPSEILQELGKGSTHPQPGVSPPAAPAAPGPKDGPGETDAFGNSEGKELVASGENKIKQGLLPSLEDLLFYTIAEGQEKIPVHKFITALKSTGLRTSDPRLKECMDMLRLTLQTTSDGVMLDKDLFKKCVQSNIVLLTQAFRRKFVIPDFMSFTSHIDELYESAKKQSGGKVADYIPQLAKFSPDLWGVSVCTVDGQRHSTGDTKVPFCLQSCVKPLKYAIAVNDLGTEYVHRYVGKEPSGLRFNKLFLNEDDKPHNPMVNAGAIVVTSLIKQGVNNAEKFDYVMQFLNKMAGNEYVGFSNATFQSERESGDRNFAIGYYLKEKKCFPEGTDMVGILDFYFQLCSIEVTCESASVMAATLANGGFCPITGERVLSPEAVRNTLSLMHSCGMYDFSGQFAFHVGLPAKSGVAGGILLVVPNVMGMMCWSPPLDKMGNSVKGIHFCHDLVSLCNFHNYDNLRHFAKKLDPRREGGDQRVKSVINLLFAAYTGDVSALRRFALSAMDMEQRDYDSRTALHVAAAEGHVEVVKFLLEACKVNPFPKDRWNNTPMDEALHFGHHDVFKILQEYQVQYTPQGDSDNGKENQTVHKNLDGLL
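hKGA in 45 mM KH2PO4 (pH 8.2), 0.02% Tween-20 with compound, then 1mM L-Glutamine (stock as added) plus glutamate oxidase/HRP/Amplex red coupling mix. Fluorescence read initially and after 30 min at RT; signal change reflects glutamate formation.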
Chronic BCR inh = inhibitors of chronic active B-cell receptor signaling | 340,000 tested, 0.05% active | ABC-DLBCL IkBa-CBG/CBR reporter, luminescence ratio, 4 h | AID 493014 | Potency, µM (titrated, usually from 46.1 µM), for inactives: at the highest dose activity change, negative = inhibition, most hits filed as inhibitors; active means well fitted inhibition curve with a large enough effect in the signal ratio, with a control signal flat, not every such curve was filed as active; inconclusive means small, poorly fitted or top-dose-only effect, or effect the other way, or a change in a side signal; the % refers to the signal ratio;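 further: plate controls were basal doxycycline-induced cells for no effect and cells given 10 µM MG132 for full effect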
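Compounds up to 46 uM were incubated four hours with TMD8 cells whose green CBG68 luciferase is fused to IkappaBalpha; red CBR luminescence normalised the signal, and concentration-effect curves were fitted to fusion, red and ratio data.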
Tb PFK inh-1 = inhibitors of T. brucei phosphofructokinase | T. brucei PFK, ADP-Glo luminescence | 330,000 tested, 0.17% active | Potency, µM (titrated, usually from 57.5 µM), without a hit: top-dose activity, negative = inhibition, most hits filed as inhibitors;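 further: 0% = uninhibited 1x PFK enzyme wells and -100% = no-enzyme wells; nearly all actives have a fitted effect of over 60% in size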
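In TEA buffer at pH 8.0 with 5 mM MgCl2, enzyme (1.25 nM) converted F6P (0.5 mM) and ATP (0.1 mM) for 45 min at room temperature. ADP product was read by luciferase luminescence.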
Tb PGK inh = T. brucei PGK inhibition. P07378. PGK/GAPDH coupled, Kinase-Glo luminescence, 60 min. Potency, µM (series often up to 57.5 µM), for the others: top-dose activity change, negative = inhibition, hits mostly inhibitors. 380,000 tested, 0.043% active. AID 602233; further: on the % scale 0 is the no-effect control and ±100 the full control effect; nearly all actives have a fitted effect of over 60% in size
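Luminescent ATP detection (Kinase-Glo Plus) follows a 60-minute room-temperature incubation, with wells lacking PGK as controls. Buffer: 100 mM TEA (pH 7.6), 5 mM MgCl2, 0.01% Tween-20. Coupling enzyme GAPDH (100 nM final) supplies unstable 1,3-BPG in-well.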
B2AR arrestin = recruits beta-arrestin to the human beta2-adrenergic receptor; beta-arrestin recruitment to beta2AR, cell-based reporter; Potency, µM (series often up to 46.1 µM), inactives show top-dose activation, most hits filed as activators; 330,000 tested, 0.02% active;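 further: 0% = DMSO controls and full agonism = EC100 isoproterenol or metaproterenol; nearly all actives have a fitted effect of over 65% in size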
Pin1 inh = blocks the human prolyl isomerase Pin1; Potency, µM (highest dose often 115 µM), for the others: at the top dose activity, negative = inhibition, actives largely listed as inhibitors; Q13526; Pin1 FP peptide displacement, HiFluor488, 10 min; 390,000 tested, 0.009% active; active means well fitted inhibition curve with a large enough effect in the polarisation, with a control signal flat, not every such curve was filed as active; inconclusive means small, poorly fitted or top-dose-only effect, or effect the other way, or a change in a side signal; inactive means no such curve, though single readings can be large or run the other way; the % refers to the polarisation; further: on the % scale 0 is the no-effect control and ±100 the full control effect
Tb PFK KinaseGlo = Tb phosphofructokinase inhibition, orthogonal luminescence; shares compounds with Tb PFK inh-1; Tb PFK enzyme, ATP depletion, Kinase-Glo Plus luminescence; Potency, µM (doses to about 57.5 µM), inactives show at the highest dose inhibition; 1,100 tested, 47% active; calls by dose curve; further: nearly all actives have a fitted effect of over 60% in size
Tb PFK inh-2 = T. brucei PFK enzyme inhibition, hit validation; 1,100 tested, 41% active; Potency, µM (doses to about 57.5 µM), for inactives: top-dose activity change, negative = inhibition, most hits filed as inhibitors; shares compounds with Tb PFK inh-1; purified T. brucei PFK, ADP-Glo luminescence, 45 min;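 further: plate controls were full PFK enzyme control for no effect and no enzyme control for full effect; nearly all actives have a fitted effect of over 60% in size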
Starred values were filed as active, the others as inactive; [ ] = remark or other dose. Unless noted, the call rests on the fitted dose curve; in most records, active means well fitted curve in the direction sought with a large enough effect; inconclusive means small, poorly fitted or top-dose-only effect, or another doubt; inactive means no such curve, though single readings can be large; an effect the other way counts as inactive or inconclusive. Potency means the concentration at half of the fitted maximal effect.

How did CCOC(=O)Cc1csc(-n2sc3ccccc3c2=O)n1 do in these assays?
GLS inhibitor: inconclusive; Chronic BCR inh: -3%; Tb PFK inh-1: 11µM*; Tb PGK inh: -11%; B2AR arrestin: -1%; Pin1 inh: 3%; Tb PFK KinaseGlo: inconclusive; Tb PFK inh-2: inconclusive

What do the screens show for `CCCCOP(=O)(OCCCC)C(Nc1ccc(C(=O)OCC)cc1)c1ccncc1` (configuration not stated)?
GLS inhibitor: 0%; Chronic BCR inh: -1%; Tb PFK inh-1: 3%; Tb PGK inh: 0%; B2AR arrestin: 0%; Pin1 inh: inconclusive

How did O=C1C[C@@H]2OCC=C3CN4CC[C@]56c7ccccc7N1[C@@H]5[C@@H]2[C@H]3C[C@H]46 (tested in a mixture with another compound) do in these assays?
GLS inhibitor: -3%

How did CC(=O)O[C@H]1C[C@H](O[C@H]2[C@@H](O)CC(O[C@H]3[C@@H](O)C[C@H](O[C@H]4CC[C@@]5(C)[C@H](CC[C@@H]6[C@@H]5CC[C@]5(C)[C@@H](C7=CC(=O)OC7)CC[C@]65O)C4)O[C@@H]3C)O[C@@H]2C)O[C@H](C)[C@H]1O[C@@H]1O[C@H](CO)[C@@H](O)[C@H](O)[C@H]1O (some centres not stated) do in these assays?
GLS inhibitor: 0%

What do the screens show for `CS(=O)(=O)NN1C(=O)c2ccccc2NC1c1cc2ccccc2nc1Cl` (configuration not stated)?
GLS inhibitor: -2%; Chronic BCR inh: 1%; Tb PFK inh-1: 21µM*; Tb PGK inh: -2%; B2AR arrestin: -1%; Pin1 inh: -1%; Tb PFK KinaseGlo: 9.5µM*; Tb PFK inh-2: 24µM*

Results for N#Cc1ccc(OCC(=O)Nc2cccc(S(=O)(=O)NC3=NCCCCC3)c2)cc1 ?
GLS inhibitor: 4%; Chronic BCR inh: 8%; Tb PFK inh-1: 6µM*; Tb PGK inh: -10%; B2AR arrestin: 0%; Pin1 inh: 14%; Tb PFK KinaseGlo: 3.8µM*; Tb PFK inh-2: 6µM*

Results for C=CCNC(=S)Nc1ccc(OC(=O)Nc2ccc(Cl)c(Cl)c2)cc1 ?
GLS inhibitor: inconclusive; Chronic BCR inh: inconclusive; Tb PFK inh-1: 13µM*; Tb PGK inh: -9%; B2AR arrestin: 0%; Pin1 inh: -1%; Tb PFK KinaseGlo: 21µM*; Tb PFK inh-2: 27µM*

What do the screens show for `Nc1cccc2c1C(=O)N(C(=O)/C=C/c1ccc(F)cc1)C2=O`?
GLS inhibitor: -6%; Chronic BCR inh: inconclusive; Tb PFK inh-1: -1%; Tb PGK inh: -1%; B2AR arrestin: 0%; Pin1 inh: inconclusive

Results for O=C(N/N=C\C=C\c1ccco1)C1COc2ccccc2O1 (configuration not stated) ?
GLS inhibitor: 1%; Chronic BCR inh: inconclusive; Tb PFK inh-1: 24µM*; Tb PGK inh: -6%; B2AR arrestin: inconclusive; Pin1 inh: 0%; Tb PFK KinaseGlo: 21µM*; Tb PFK inh-2: inconclusive

How did N/C(=N\OC(=O)c1ccco1)c1ccc(Cl)cc1 do in these assays?
GLS inhibitor: 3%; Chronic BCR inh: inconclusive; Tb PFK inh-1: -8%; Tb PGK inh: -4%; B2AR arrestin: 0%; Pin1 inh: -5%

How did CCCCCn1c(=O)c(C(=O)Nc2nc(CC(=O)OCC)cs2)c(O)c2ccccc21 do in these assays?
GLS inhibitor: 7%; Chronic BCR inh: -6%; Tb PFK inh-1: -4%; Tb PGK inh: -2%; B2AR arrestin: 0%; Pin1 inh: -2%

Results for COC(=O)c1cccc(NC(=S)Nc2ccc(Cl)c(Cl)c2)c1 ?
GLS inhibitor: 17%; Chronic BCR inh: -3%; Tb PFK inh-1: 12µM*; Tb PGK inh: inconclusive; B2AR arrestin: 0%; Pin1 inh: -1%; Tb PFK KinaseGlo: 27µM*; Tb PFK inh-2: inconclusive

How did O=C1CCCc2cc3c(cc21)CC1(C3)Cc2cc3c(cc2C1)C(=O)CCC3 do in these assays?
GLS inhibitor: 8%; Chronic BCR inh: inconclusive; Tb PFK inh-1: 1%; Tb PGK inh: 3%; B2AR arrestin: 0%; Pin1 inh: 2%

How did O=C(CN1C(=O)c2ccccc2C1=O)NCCc1c[nH]c2ccc(Cl)cc12 do in these assays?
GLS inhibitor: 2%; Chronic BCR inh: inconclusive; Tb PFK inh-1: inconclusive; Tb PGK inh: -10%; B2AR arrestin: 4%; Pin1 inh: 12%; Tb PFK KinaseGlo: 21µM*; Tb PFK inh-2: 30µM*

What do the screens show for `O=[N+]([O-])c1ncccc1OCc1ccc(Cl)c(Cl)c1`?
GLS inhibitor: -4%; Chronic BCR inh: inconclusive; Tb PFK inh-1: inconclusive; Tb PGK inh: -9%; B2AR arrestin: -1%; Pin1 inh: 4%; Tb PFK KinaseGlo: 15µM*; Tb PFK inh-2: 17µM*

What do the screens show for `COc1cc([C@@H]2c3cc4c(c(O)c3C[C@H]3COC(=O)[C@@H]32)OCO4)cc(OC)c1OC`?
Pin1 inh: 2%

What do the screens show for `Clc1ccc(COc2ccccn2)cc1Cl`?
GLS inhibitor: 6%; Chronic BCR inh: -22%; Tb PFK inh-1: 17µM*; Tb PGK inh: 4%; B2AR arrestin: 0%; Pin1 inh: 0%; Tb PFK KinaseGlo: 12µM*; Tb PFK inh-2: 27µM*

What do the screens show for `C=C(C)C(=O)Nc1cccc(C2=NOC3(C2)C[C@@H](C(N)=O)N(C(=O)c2ccc(Cl)cc2)C3)c1` (some centres not stated)?
GLS inhibitor: 10µM*; Chronic BCR inh: -7%; Tb PFK inh-1: 9.5µM*; Tb PGK inh: 2.2µM*; B2AR arrestin: -1%; Pin1 inh: inconclusive; Tb PFK KinaseGlo: 0.67µM*; Tb PFK inh-2: 0.95µM*

Results for Cc1ccc(CNc2cc(C)nc3nc(-c4ccc(C)cc4)nn23)cc1 ?
GLS inhibitor: -14%; Tb PGK inh: inactive; Pin1 inh: inconclusive

What do the screens show for `Cc1ccc(NC(=O)c2ccc(Cl)c(N3C(=O)C=CC3=O)c2)cc1`?
GLS inhibitor: -9%; Chronic BCR inh: inconclusive; Tb PFK inh-1: inconclusive; Tb PGK inh: -4%; B2AR arrestin: 0%; Pin1 inh: 27%; Tb PFK KinaseGlo: 12µM*; Tb PFK inh-2: inconclusive

Results for Nc1nc(=S)c2ncn(C3CCCC3)c2[nH]1 ?
GLS inhibitor: inconclusive; Chronic BCR inh: inconclusive; Tb PFK inh-1: inconclusive; Tb PGK inh: -5%; B2AR arrestin: 1%; Pin1 inh: -5%; Tb PFK KinaseGlo: inconclusive; Tb PFK inh-2: inconclusive

Results for CNC(C)[C@@H](O)c1ccc(O)cc1 (some centres not stated) ?
GLS inhibitor: 14%
